SMN2 splice enh: qHTS Assay for Enhancers of SMN2 Splice Variant Expression. Potency, µM (series often up to 46.1 µM), hits mostly activators. AID 1458, 2008. hit rate 2.8% among 210,000. HEK293 SMN2-luciferase splicing reporter, luminescence, 30-36 h; also: nearly all actives have a fitted effect of over 55% in size
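HEK293 cells carry an SMN2 […]–luciferase reporter in which exon 7 inclusion puts luciferase in frame. Cells were plated 10-12 h before compound addition, then incubated 30-36 h at 37C. ONE-Glo luminescence was read; sodium butyrate at 4.5 mM final served as control.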
Rab9 prom act: qHTS Assay for Rab9 Promoter Activators; Huh7 Rab9 promoter-luciferase reporter, luminescence, 24 h; Potency, µM (doses to about 9.22 µM), most hits filed as activators; hit rate 2.8% among 320,000; also: nearly all actives have a fitted effect of over 60% in size
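Quantitative HTS format; Huh7 Rab9-luciferase reporter cells (1500/well) receive compound 2 h post-plating, incubate 24 h at 37 °C, then get luciferase reagent for 10 min before luminescence reading.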
NPC1 prom act: qHTS Assay for NPC1 Promoter Activators; Potency, µM (titrated, usually from 9.22 µM), usual class: activators; Huh7 NPC1 promoter luciferase reporter, 24 h; hit rate 2.4% among 320,000; also: nearly all actives have a fitted effect of over 60% in size
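Stably transfected Huh7 (NPC1 promoter→luciferase), 1500 cells/well in Opti-MEM + 10% FBS, 2 h settle, then compound 24 h at 37 °C. Luminescence after 10 min with Amplite reagent.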
FLuc counter: qHTS profiling assay for firefly luciferase inhibitor/activator using purifed enzyme and Km concentrations of substrates (counterscreen for miR-21 project). Luciferin 4-monooxygenase (Photinus pyralis), P08659. purified FLuc, Km substrates, luminescence inhibition. Potency, µM (highest dose often 57.5 µM), usual class: inhibitors. hit rate 6.9% among 360,000; also: nearly all actives have a fitted effect of over 55% in size
Target sequence (P08659 whole entry, looked up): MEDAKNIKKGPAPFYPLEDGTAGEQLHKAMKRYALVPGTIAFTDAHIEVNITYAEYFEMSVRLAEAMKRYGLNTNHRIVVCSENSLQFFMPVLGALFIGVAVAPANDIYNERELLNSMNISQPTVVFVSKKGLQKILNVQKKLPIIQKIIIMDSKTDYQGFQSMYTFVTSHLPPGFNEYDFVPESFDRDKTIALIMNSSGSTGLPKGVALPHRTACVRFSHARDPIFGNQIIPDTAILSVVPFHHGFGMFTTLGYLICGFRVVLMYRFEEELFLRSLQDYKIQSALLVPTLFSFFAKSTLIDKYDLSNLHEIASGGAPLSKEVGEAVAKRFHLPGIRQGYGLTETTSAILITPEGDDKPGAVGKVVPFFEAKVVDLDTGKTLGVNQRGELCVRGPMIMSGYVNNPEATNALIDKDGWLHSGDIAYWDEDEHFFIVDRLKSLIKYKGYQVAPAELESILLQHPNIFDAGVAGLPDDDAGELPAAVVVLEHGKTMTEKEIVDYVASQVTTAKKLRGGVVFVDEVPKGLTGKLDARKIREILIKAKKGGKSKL
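Purified P. pyralis luciferase (10nM final) with 10uM D-luciferin and 10uM ATP (Km levels) in 50mM Tris acetate pH 7.5, 10mM Mg acetate, 0.01% Tween-20, 0.05% BSA; qHTS 6-point titration, ~60 µM downward; luminescence read.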
ELG1 genotox: qHTS screen for small molecules that induce genotoxicity in human embryonic kidney (HEK293T) cells expressing luciferase-tagged ELG1 | HEK293T ELG1-luciferase reporter, luminescence, 16 h | Potency, µM (titrated, usually from 46 µM), usual class: activators | hit rate 1.3% among 330,000; also: nearly all actives have a fitted effect of over 60% in size
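Genotoxicity was scored as increased ELG1-luciferase reporter signal, measured by ONE-Glo luminescence (30 min, room temperature). Compound or vehicle exposure of the HEK293T reporter cells lasted 16 hr at 37°C.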
KinaseGlo FLuc: Counterscreen for Luciferase (Kinase-Glo TM) Inhibition; Luciferin 4-monooxygenase (Photuris pensylvanica), Q27757; Kinase-Glo luciferase, ATP luminescence, 8 min; Potency, µM (series often up to 38.3 µM), hits mostly inhibitors; hit rate 0.28% among 200,000; AID 1379, 2008; also: nearly all actives have a fitted effect of over 60% in size
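Compounds were added to a substrate mix at pH 7.2 (50 mM imidazole, 10 uM ATP, within the enzyme's linear range), followed by Kinase-Glo detection reagent; luminescence was measured after 8 minutes at ambient temperature.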
Large screens that a line does not name were inactive. The list is not random: actives were taken first. Their share in the collection is about 7.4%. Calls follow the shape of the dose curve; as a rule, active = well fitted curve in the direction sought with a large enough effect; inconclusive = small, poorly fitted or top-dose-only effect, or another doubt; inactive = no such curve, though single readings can be large; an effect the other way counts as inactive or inconclusive.

COc1ccc(/C=N/N2C(=O)CSC2=S)cc1	FLuc counter inconclusive (no result: Rab9 prom act, NPC1 prom act, ELG1 genotox)
CCO[C@@H]1OC(C(=O)N2CCOCC2)=C[C@H](c2ccccc2)[C@H]1CCCO	none (no result: SMN2 splice enh, KinaseGlo FLuc)
Cc1cc(N/N=C/c2cccc(F)c2)nc(NCc2ccccc2)n1	FLuc counter 12µM (no result: SMN2 splice enh, KinaseGlo FLuc)
CN(C(=O)CCc1nc2ccccc2s1)c1ccccc1	ELG1 genotox inconclusive
C/C(=N/OC(=O)C1CC1)c1cc(-c2ccc(Cl)cc2)no1	Rab9 prom act 2.82µM, NPC1 prom act inconclusive, FLuc counter 5.36µM, ELG1 genotox inconclusive (no result: SMN2 splice enh)
CCOC(=O)Cc1csc(NC(=O)COc2ccc(OC)cc2)n1	FLuc counter 19µM
O=C(CNC(=O)c1ccco1)Nc1ccncc1	none (no result: SMN2 splice enh, KinaseGlo FLuc)
Cc1ccc(-n2ncc3c(NCCCOC(C)C)ncnc32)c(C)c1	none
Cc1ccc(Cl)cc1-n1ncc2c(N3CCC(C)CC3)ncnc21	none (no result: SMN2 splice enh, Rab9 prom act, NPC1 prom act, ELG1 genotox, KinaseGlo FLuc)
CC(=O)N/N=C/c1c(C)[nH]n(-c2ccccc2)c1=O	none
CCOC(=O)CCN(c1ccccc1)S(=O)(=O)c1ccc2[nH]c(=O)ccc2c1	none (no result: SMN2 splice enh, Rab9 prom act, NPC1 prom act, ELG1 genotox, KinaseGlo FLuc)
Cc1cccc(/C(N)=N/OC(=O)C23CC4CC(CC(C4)C2)C3)c1	Rab9 prom act inconclusive, FLuc counter 4.3µM, ELG1 genotox inconclusive
CCc1ccc(C(=O)COC(=O)c2cccs2)cc1	Rab9 prom act 1.41µM, NPC1 prom act 2.51µM, FLuc counter 0.19µM, ELG1 genotox 4.47µM, KinaseGlo FLuc inconclusive
COc1ccccc1C(=O)Nc1ccc2c(c1)nc1n2CCSC1	SMN2 splice enh 22µM, Rab9 prom act 1.8µM, NPC1 prom act inconclusive, FLuc counter 3µM, ELG1 genotox inconclusive
O=C(NN=C1CCCC1)c1ccccc1O	FLuc counter inconclusive (no result: SMN2 splice enh, KinaseGlo FLuc)
CN1CCN(C(=O)CSc2nc3ccc(NC(=O)c4ccccc4F)cc3s2)CC1	FLuc counter 19µM (no result: SMN2 splice enh, KinaseGlo FLuc)
O=C(O)c1c(Cl)nc2ccccn12	none
Cc1ccc(C(=O)Nc2cccc(C(=O)N/N=C/c3ccc(O)cc3)c2)cc1	Rab9 prom act 2µM, NPC1 prom act 1.41µM, FLuc counter 0.675µM (no result: SMN2 splice enh, KinaseGlo FLuc)
O=C(N/N=C/c1ccccc1F)c1ccccc1OCc1ccccc1	FLuc counter 16.9µM (no result: SMN2 splice enh, KinaseGlo FLuc)
O=C(Nc1nc(COc2ccccc2)cs1)C12CC3CC(CC(C3)C1)C2	FLuc counter 15.1µM, ELG1 genotox inconclusive
CCCOc1ccc(C(=O)N2CCN(Cc3ccc4c(c3)OCO4)CC2)cc1	none (no result: SMN2 splice enh, KinaseGlo FLuc)
COc1cccc(NC(=O)/C=C/c2ccco2)c1	SMN2 splice enh 12.6µM, Rab9 prom act 2.51µM, NPC1 prom act inconclusive, FLuc counter 10.7µM, ELG1 genotox inconclusive, KinaseGlo FLuc inconclusive
O=C(c1ccccc1)N1CCC(c2nc3ccccc3o2)CC1	none (no result: SMN2 splice enh, Rab9 prom act, NPC1 prom act, ELG1 genotox, KinaseGlo FLuc)
O=C(Nc1cccc(OCC(=O)N2CCOCC2)c1)c1ccc(C(F)(F)F)cc1	FLuc counter 15µM (no result: SMN2 splice enh, KinaseGlo FLuc)
c1ccc(CNc2nc(-c3cccnc3)cs2)cc1	FLuc counter inconclusive
CCc1ccc(Nc2nnc(SCC(=O)NCCN3C(=O)CSC3=O)s2)cc1	SMN2 splice enh 11µM, Rab9 prom act inconclusive, FLuc counter 1.9µM, ELG1 genotox inconclusive
O=C(c1cc(-c2ccco2)on1)N1CCOCC1	Rab9 prom act inconclusive, FLuc counter inconclusive, ELG1 genotox inconclusive
O=C(NNC(=O)c1ccccc1OCc1ccccc1)c1ccccc1F	NPC1 prom act inconclusive, FLuc counter 21.3µM (no result: SMN2 splice enh, KinaseGlo FLuc)
COc1cc(O)c(C(CC(=O)N2CCOCC2)c2cc(OC)c(OC)c(OC)c2)c(OC)c1 (stereo not given)	none (no result: SMN2 splice enh, KinaseGlo FLuc)

Source: PubChem BioAssay
